Data: the supplement of paper PMC10849652
The full data set covers some 8,800 targets. This sample favours those with a hit. About 0.5% of all pairs of compound and target were hits. Unmarked numbers belong to inactive results.

Chain of UniProt P13598 (P13598 whole entry, looked up): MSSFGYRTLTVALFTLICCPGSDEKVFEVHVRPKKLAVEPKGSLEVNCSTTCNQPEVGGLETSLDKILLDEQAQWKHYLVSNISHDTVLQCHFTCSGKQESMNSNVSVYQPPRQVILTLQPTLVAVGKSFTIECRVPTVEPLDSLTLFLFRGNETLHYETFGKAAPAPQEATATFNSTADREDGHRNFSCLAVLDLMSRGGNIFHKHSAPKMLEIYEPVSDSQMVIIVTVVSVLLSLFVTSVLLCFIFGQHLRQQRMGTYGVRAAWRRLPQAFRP
Chain of UniProt P12081 (P12081 whole entry, looked up): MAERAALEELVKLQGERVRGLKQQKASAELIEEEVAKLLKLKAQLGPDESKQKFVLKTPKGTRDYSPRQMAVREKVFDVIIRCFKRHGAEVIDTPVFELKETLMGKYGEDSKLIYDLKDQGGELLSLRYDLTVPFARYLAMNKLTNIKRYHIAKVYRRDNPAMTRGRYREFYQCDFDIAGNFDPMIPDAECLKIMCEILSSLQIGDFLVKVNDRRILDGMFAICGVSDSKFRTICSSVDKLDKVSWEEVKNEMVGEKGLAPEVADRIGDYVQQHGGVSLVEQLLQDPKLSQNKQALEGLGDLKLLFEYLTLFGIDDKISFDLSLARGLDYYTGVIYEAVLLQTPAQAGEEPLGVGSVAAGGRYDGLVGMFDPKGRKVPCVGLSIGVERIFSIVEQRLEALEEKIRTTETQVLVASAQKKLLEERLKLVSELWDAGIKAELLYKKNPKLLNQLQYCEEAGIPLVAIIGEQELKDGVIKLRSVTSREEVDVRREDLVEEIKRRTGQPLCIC
Chain of UniProt Q1KMD3 (Q1KMD3 whole entry, looked up): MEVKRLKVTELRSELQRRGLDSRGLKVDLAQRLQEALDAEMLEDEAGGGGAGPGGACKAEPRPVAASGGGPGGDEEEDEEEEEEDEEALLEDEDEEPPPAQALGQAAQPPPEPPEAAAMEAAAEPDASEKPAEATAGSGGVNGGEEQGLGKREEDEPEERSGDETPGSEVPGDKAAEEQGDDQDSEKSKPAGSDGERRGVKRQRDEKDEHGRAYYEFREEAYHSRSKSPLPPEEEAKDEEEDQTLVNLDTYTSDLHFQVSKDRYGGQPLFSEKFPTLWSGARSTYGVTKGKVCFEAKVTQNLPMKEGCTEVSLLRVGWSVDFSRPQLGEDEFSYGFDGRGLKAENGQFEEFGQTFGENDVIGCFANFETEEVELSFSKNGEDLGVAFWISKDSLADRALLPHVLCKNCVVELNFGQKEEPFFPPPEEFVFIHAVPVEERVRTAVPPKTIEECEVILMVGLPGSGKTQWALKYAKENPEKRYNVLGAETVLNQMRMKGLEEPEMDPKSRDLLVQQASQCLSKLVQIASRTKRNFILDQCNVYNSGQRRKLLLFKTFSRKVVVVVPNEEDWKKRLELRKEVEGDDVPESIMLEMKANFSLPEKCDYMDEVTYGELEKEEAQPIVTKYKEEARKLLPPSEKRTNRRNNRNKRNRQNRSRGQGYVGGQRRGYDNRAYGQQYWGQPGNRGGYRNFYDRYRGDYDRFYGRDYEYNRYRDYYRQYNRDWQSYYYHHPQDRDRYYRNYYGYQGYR
Chain of UniProt O94927 (O94927 whole entry, looked up): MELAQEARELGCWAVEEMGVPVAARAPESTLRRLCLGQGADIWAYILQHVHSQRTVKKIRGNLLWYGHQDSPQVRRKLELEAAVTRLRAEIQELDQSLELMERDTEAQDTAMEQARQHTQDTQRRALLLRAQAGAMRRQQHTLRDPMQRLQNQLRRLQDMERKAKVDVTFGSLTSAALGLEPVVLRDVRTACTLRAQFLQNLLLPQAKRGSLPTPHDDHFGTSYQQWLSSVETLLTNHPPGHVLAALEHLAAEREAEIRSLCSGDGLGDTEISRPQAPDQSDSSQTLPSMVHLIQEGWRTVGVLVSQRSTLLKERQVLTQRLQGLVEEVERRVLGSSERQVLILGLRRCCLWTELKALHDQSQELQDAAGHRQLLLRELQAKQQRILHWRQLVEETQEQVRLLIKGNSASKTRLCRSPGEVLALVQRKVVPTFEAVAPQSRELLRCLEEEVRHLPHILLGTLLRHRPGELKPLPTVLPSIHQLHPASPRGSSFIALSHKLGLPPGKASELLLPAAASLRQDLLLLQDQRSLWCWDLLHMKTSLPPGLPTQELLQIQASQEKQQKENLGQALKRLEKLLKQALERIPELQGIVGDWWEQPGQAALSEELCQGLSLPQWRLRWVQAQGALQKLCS
Chain of UniProt Q99714 (Q99714 whole entry, looked up): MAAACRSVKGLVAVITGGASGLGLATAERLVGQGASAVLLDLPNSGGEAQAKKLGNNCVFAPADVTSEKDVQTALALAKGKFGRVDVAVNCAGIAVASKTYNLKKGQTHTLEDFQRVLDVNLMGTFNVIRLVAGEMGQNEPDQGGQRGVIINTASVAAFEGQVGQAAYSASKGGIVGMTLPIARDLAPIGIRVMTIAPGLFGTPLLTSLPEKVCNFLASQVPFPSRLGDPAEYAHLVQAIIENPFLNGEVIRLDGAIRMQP
Chain of UniProt Q16891 (Q16891 whole entry, looked up): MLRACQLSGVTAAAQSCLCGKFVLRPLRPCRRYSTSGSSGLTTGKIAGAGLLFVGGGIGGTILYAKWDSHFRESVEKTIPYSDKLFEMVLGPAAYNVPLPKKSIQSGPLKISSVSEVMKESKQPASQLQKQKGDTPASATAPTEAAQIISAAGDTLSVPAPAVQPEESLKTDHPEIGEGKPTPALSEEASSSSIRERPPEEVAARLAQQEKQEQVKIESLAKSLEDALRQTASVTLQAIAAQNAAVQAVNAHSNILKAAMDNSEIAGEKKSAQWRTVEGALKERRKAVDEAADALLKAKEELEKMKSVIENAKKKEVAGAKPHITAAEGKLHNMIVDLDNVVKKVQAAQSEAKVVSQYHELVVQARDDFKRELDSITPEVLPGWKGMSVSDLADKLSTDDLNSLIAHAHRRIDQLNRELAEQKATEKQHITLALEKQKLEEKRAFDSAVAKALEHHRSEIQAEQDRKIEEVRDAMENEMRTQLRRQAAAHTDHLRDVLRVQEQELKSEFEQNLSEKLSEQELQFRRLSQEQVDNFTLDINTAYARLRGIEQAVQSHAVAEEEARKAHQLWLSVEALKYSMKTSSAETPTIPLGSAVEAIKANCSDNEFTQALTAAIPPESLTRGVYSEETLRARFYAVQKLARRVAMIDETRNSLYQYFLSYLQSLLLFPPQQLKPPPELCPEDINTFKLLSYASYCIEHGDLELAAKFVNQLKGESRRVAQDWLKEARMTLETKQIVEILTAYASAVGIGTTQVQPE
Chain of UniProt P19367 (P19367 whole entry, looked up): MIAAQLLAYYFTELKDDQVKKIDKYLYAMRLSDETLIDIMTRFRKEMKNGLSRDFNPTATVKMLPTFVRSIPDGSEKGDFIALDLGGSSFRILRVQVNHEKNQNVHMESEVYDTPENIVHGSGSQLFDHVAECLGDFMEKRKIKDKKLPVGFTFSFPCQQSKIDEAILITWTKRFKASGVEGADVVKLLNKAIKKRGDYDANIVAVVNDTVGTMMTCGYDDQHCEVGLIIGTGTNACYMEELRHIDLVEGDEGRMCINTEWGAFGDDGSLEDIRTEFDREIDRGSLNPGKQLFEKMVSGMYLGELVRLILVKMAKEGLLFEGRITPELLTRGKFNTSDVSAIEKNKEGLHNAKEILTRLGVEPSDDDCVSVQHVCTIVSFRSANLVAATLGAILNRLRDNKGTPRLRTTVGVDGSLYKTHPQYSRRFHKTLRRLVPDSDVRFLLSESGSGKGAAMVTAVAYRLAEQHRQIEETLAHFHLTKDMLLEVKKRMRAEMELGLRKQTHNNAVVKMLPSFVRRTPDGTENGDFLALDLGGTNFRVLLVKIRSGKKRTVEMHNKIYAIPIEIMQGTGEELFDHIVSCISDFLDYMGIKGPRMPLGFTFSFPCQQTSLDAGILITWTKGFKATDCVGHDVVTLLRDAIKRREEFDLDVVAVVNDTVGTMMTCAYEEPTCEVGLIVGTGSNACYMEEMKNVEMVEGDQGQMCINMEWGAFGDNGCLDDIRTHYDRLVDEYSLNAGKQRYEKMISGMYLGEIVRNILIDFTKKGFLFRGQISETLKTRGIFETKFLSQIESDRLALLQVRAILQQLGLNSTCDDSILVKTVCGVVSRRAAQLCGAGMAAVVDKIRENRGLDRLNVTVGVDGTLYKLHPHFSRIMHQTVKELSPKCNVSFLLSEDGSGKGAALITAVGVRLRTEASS
Chain of UniProt Q9BUE6 (Q9BUE6 whole entry, looked up): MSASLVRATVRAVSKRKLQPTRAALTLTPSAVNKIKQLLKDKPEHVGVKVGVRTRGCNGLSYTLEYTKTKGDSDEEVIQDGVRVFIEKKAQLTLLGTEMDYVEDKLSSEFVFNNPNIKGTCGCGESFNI
Chain of UniProt Q6DN03 (Q6DN03 whole entry, looked up): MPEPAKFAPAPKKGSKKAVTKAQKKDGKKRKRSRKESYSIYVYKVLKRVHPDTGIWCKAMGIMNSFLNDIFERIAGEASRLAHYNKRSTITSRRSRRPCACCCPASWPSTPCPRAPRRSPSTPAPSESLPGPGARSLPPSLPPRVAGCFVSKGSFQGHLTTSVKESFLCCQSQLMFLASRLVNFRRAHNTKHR
Chain of UniProt Q9H079 (Q9H079 whole entry, looked up): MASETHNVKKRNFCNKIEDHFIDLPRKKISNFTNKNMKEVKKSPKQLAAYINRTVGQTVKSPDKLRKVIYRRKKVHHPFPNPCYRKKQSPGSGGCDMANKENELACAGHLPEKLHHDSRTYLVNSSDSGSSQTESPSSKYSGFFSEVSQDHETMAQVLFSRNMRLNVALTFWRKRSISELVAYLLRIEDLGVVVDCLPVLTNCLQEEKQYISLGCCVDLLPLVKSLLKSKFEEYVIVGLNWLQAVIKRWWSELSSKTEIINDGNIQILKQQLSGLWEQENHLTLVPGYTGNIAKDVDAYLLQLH
Chain of UniProt P04792 (P04792 whole entry, looked up): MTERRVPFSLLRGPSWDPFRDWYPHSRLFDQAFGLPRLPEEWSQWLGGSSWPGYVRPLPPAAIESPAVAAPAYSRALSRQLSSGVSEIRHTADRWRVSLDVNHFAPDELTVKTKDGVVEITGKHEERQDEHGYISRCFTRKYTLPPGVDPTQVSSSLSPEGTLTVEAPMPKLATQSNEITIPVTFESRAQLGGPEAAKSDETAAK

Each target was assayed with Cc1cn(-c2cc(NC(=O)c3ccc(C)c(Nc4nccc(-c5cccnc5)n4)c3)cc(C(F)(F)F)c2)cn1 [nilotinib] (assay: log2 fold change, soluble protein after heating vs DMSO (PISA); higher = thermal stabilisation; K562 lysate, 10 uM; active = over 0.2 and 3.5 SD of the protein, either way, in both replicates (recomputed)).
Method in brief: (§1)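 Thermal stability, expressed as log-two fold change relative to solvent controls, is given from duplicates. Crude K562 extract in PBS pH 7.4 with 1 mM MgCl2, at 1 mg/mL protein, was treated with 10 μM compound for 30 min and heated in aliquots for 3 min across 48°C-58°C. After pooling, adjustment to 0.5% NP-40 at 4°C and centrifugation at 21,000xg for 90 min, supernatant protein was measured by TMTpro 16plex LC-MS/MS with channel sums equalised.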
With HIST2H2BC (UniProt Q6DN03) the log2 fold change was 0.003. With HARS (UniProt P12081) the log2 fold change was 0.031. With HNRNPUL2 (UniProt Q1KMD3) the log2 fold change was -0.037. Target ISCA1 isoform 2 (UniProt Q9BUE6) has a log2 fold change of 0.043. With HSPA8 (UniProt E9PN89) the log2 fold change was 0.013. In the case of IMMT (UniProt Q16891), the log2 fold change was -0.009. HAUS5 (UniProt O94927) showed a log2 fold change of -0.014. Target IMPDH2 (UniProt P12268) has a log2 fold change of 0. Work on HSD17B10 (UniProt Q99714) yielded a log2 fold change of 0. In the case of HK1 isoform 2 (UniProt P19367), the log2 fold change was 0.011. In the case of HIST2H2AA3 (UniProt Q6FI13), the log2 fold change was 0.135. With HELQ (UniProt Q8TDG4) the log2 fold change was -0.486 (active). ICAM2 (UniProt P13598) gave a log2 fold change of 0.081.

Each target was assayed with Cc1nc(Nc2n[nH]c3c2CN(C(=O)N[C@H](CN(C)C)c2ccccc2)C3(C)C)c2sccc2n1 in the same assay as above.
Method in brief: as §1
Target IFNGR1 (UniProt P15260) has a log2 fold change of -0.068. With GSTCD (UniProt Q8NEC7) the log2 fold change was -0.04. GSTM4 (UniProt Q03013) was tested, and the log2 fold change was 0.019. GNB1 (UniProt P62873) showed a log2 fold change of 0.057. In the case of HMGN4 (UniProt O00479), the log2 fold change was -0.072. Work on KATNBL1 (UniProt Q9H079) yielded a log2 fold change of -0.143. HNRNPAB isoform 3 (UniProt Q99729) was tested, and the log2 fold change was 0.026. Target IRF2BPL (UniProt Q9H1B7) has a log2 fold change of 0.005. Target HNRNPD isoform 3 (UniProt Q14103) has a log2 fold change of -0.073. For HDAC3 (UniProt O15379), the log2 fold change was -0.019. IGF2BP2 (UniProt Q9Y6M1) showed a log2 fold change of 0.008. For IRAK4 (UniProt Q9NWZ3), the log2 fold change was 0.065. HSPB1 (UniProt P04792) gave a log2 fold change of 0.003. With HK2 (UniProt P52789) the log2 fold change was -0.003. With HAUS4 (UniProt Q9H6D7) the log2 fold change was -0.05. Target GNB4 (UniProt Q9HAV0) has a log2 fold change of 0.055. For GRK6 isoform 2 (UniProt P43250), the log2 fold change was 0.094. ILK (UniProt Q13418) was tested, and the log2 fold change was -0.066. INPPL1 (UniProt O15357) showed a log2 fold change of -0.001. HNRNPLL (UniProt Q8WVV9) was tested, and the log2 fold change was 0.009. Target GTF2I (UniProt P78347) has a log2 fold change of 0.002. Work on GPR108 (UniProt Q9NPR9) yielded a log2 fold change of 0.033. In the case of GMPS (UniProt P49915), the log2 fold change was -0.019. With HIST2H2BC (UniProt Q6DN03) the log2 fold change was -0.021. Work on HARS (UniProt P12081) yielded a log2 fold change of 0.003. Work on HNRNPUL2 (UniProt Q1KMD3) yielded a log2 fold change of 0.02. ISCA1 isoform 2 (UniProt Q9BUE6) showed a log2 fold change of 0.251. HSPA8 (UniProt E9PN89) gave a log2 fold change of -0.008. IMMT (UniProt Q16891) gave a log2 fold change of 0.016. For HAUS5 (UniProt O94927), the log2 fold change was 0.01. Target IMPDH2 (UniProt P12268) has a log2 fold change of -0.009. For HSD17B10 (UniProt Q99714), the log2 fold change was -0.044. Target HK1 isoform 2 (UniProt P19367) has a log2 fold change of 0. HIST2H2AA3 (UniProt Q6FI13) gave a log2 fold change of -0.098. For HELQ (UniProt Q8TDG4), the log2 fold change was -0.433 (active). With ICAM2 (UniProt P13598) the log2 fold change was -0.077.
